# Test results from PubChem BioAssay (NCI).
# This is part of a sample that, as a whole, favours compounds with a hit. Of some 83,000 tested, about 20% had one in any assay.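 Each cell line was grown in a 96-well plate and treated with one concentration of compound for 48 hours. Values below 10 were considered active.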 Values without a mark were called inactive. Active and inactive are the calls of the source.
# Legend:
# Test in all cases: NCI-60 one-dose screen, 48 h (100 = growth as untreated, 0 = no growth, -100 = all killed)
# Settings in all cases: 10 µM
# DU-145 prostate = test system: DU-145 prostate
# MALME-3M melanoma = test system: MALME-3M melanoma
# MDA-MB-231 breast = test system: MDA-MB-231 breast
# RXF 393 renal = test system: RXF 393 renal
# SF-268 CNS = test system: SF-268 CNS
# SF-295 CNS = test system: SF-295 CNS
# SF-539 CNS = test system: SF-539 CNS
# UACC-257 melanoma = test system: UACC-257 melanoma
# M14 melanoma = test system: M14 melanoma
Compound,growth (DU-145 prostate),growth (MALME-3M melanoma),growth (MDA-MB-231 breast),growth (RXF 393 renal),growth (SF-268 CNS),growth (SF-295 CNS),growth (SF-539 CNS),growth (UACC-257 melanoma),growth (M14 melanoma)
CN(C)c1cccc2c(S(=O)(=O)Nc3cccc(-c4csc(NC(=O)CCCCCN5CCN(c6cc7c(cc6F)C(=O)N(C6CCC(=O)NC6=O)C7=O)CC5)n4)c3)cccc12 (stereo not given),97.2%,87.1%,98%,89.7%,91.4%,91.8%,78.5%,82%,97.3%
CC1(C)CC[C@]2(C(=O)O)CC[C@]3(C)C(=CC[C@@H]4[C@@]5(C)C/C(=C/c6ccncc6)[C@H](O)C(C)(C)[C@@H]5CC[C@]43C)[C@@H]2C1,57.9%,73.1%,34.1%,24.2%,46.9%,20.1%,27.8%,64.3%,61.6%
CCN(CC)CCOc1ccc(C(=C(C)c2ccccc2)c2ccc(OCCN(CC)CC)cc2)cc1,41.4%,-100% (active),-60.4% (active),-74.5% (active),11.6%,-63.6% (active),-98.1% (active),-83.4% (active),-53.5% (active)
O=C(Nc1ccncc1)c1ccc(-n2c(=O)[nH]c3ccccc3c2=O)cc1,100%,96.3%,98.2%,88.9%,110%,95.6%,98.8%,109%,97.4%
Cc1cc2c(c(O)c1Br)-c1ncoc1C(=O)[C@]1(C)CC[C@H](C(C)C)[C@H]21,54%,31%,48.9%,60.6%,49.4%,22.9%,14.3%,15.1%,18.9%
CC(=C(c1ccc(OCCN2CCCCCC2)cc1)c1ccc(OCCN2CCCCCC2)cc1)c1ccc(Cl)cc1,-96.1% (active),-98.9% (active),-98.8% (active),-99.4% (active),-84.9% (active),-80.6% (active),-100% (active),-96.3% (active),-57.9% (active)
CCC(C)S(=O)(=O)c1oc(-c2ccc(C)cc2)nc1S(=O)(=O)c1ccccc1 (stereo not given),-89.6% (active),-96.4% (active),-88.1% (active),-98% (active),-49.1% (active),46.9%,-100% (active),-89.5% (active),-42% (active)
C=C[C@H]1[C@H](O[C@@H]2OC(CO)[C@@H](O)[C@H](O)C2OC(=O)c2c(O)cc(O)cc2-c2cccc(O)c2)OC=C2C(=O)OCC[C@H]21 (stereo not given in full),105%,92.6%,96.1%,104%,101%,96.2%,104%,90.8%,101%
CCCCCc1ccc(S(=O)(=O)Nc2cc(-c3csc(N(C)C(C)=O)n3)ccc2N2CCN(C)CC2)cc1,70.5%,-57.1% (active),-2.21% (active),-73.8% (active),73.2%,-10.1% (active),-58.7% (active),-21.8% (active),28.3%
CC[C@@]1(O)C(=O)OCc2c1cc1n(c2=O)Cc2c-1nc1cc(F)c(C)c3c1c2[C@@H](N)CC3,6.82% (active),-55.8% (active),10.8%,-77.2% (active),6.53% (active),-0.789% (active),-74.9% (active),-59.6% (active),-20.8% (active)
CC(=O)NCC1=C(C)C=C2C(=O)[C@](C)(O)C3(CC3)C(C)=C21,-10.7% (active),-96.3% (active),-61.5% (active),-74.7% (active),18.3%,-14.5% (active),-71.1% (active),-62% (active),-69.1% (active)
CN1CCN(c2ccc(Nc3nc(N4CCN(S(=O)(=O)c5ccc(Cl)cc5)CC4)c4sccc4n3)cc2)CC1,-60.8% (active),-97.6% (active),-86.3% (active),-95.7% (active),52.9%,-78% (active),-100% (active),-87.1% (active),-60.6% (active)
CC(=C(c1ccc(OCCCN(C)C)cc1)c1ccc(OCCCN(C)C)cc1)c1ccccc1,-100% (active),-98.6% (active),-99.6% (active),-96.7% (active),-80.4% (active),-92.8% (active),-100% (active),-88% (active),-56.9% (active)
O=C(Cn1cc(CSc2nnc3oc4ccccc4n23)nn1)Nc1cccc(Cl)c1,85.6%,72.8%,63.4%,76.8%,71.8%,66.8%,70.6%,71%,87.8%
CN1CCN(c2ccc(Nc3nc(NCCCNC(=O)c4ccc(F)cc4)c4sccc4n3)cc2)CC1,75.5%,-72.3% (active),58.1%,10.8%,74.6%,79.9%,-90% (active),-26.7% (active),-7% (active)
O=C(NCCCCC(c1ccc(F)cc1)c1ccc(F)cc1)NCCCc1cccnc1,22%,-13% (active),44.8%,30.8%,52.4%,18.5%,0.987% (active),25.8%,-20.2% (active)
COc1ccc2[nH]c(O)c(N=NC(=O)c3cc(-c4ccc(C)cc4)nc4ccccc34)c2c1,90.8%,103%,98.3%,92.4%,80.2%,108%,92.3%,91.2%,99.1%
COc1ccc(C(C)=C(c2ccc(OCCCN(C)C)cc2)c2ccc(OCCCN(C)C)cc2)cc1,-96.4% (active),-97% (active),-97.4% (active),-94.6% (active),-73.7% (active),-85.2% (active),-99.5% (active),-96.1% (active),-79.8% (active)
Cc1ccc(-c2nc3ccc(C(=O)N=Nc4c(O)[nH]c5ccc(Br)cc45)cc3[nH]2)cc1,17.2%,90.5%,23%,66.1%,44.3%,93.6%,86.4%,99.7%,55.8%
Cc1ccc(C(C)C)cc1NC(=O)c1ccccc1N(C)C,97.4%,88.3%,91.1%,85.2%,95.8%,83.8%,96.9%,86.5%,93.9%
CCN1CCN(c2ccc(NC(=O)Nc3ccc(-c4cc(C(=O)NC(C)C)c5ncccc5n4)cc3)cc2C(F)(F)F)CC1,-54.9% (active),-97.5% (active),-91.9% (active),-96% (active),-16.3% (active),-92.4% (active),-98.9% (active),-95.6% (active),-88.4% (active)
C#Cc1ccc(S(=O)(=O)Nc2cccc(-c3csc(NC(C)=O)n3)c2)cc1,82.6%,78.7%,84.5%,88.4%,87.3%,66.1%,90.3%,80%,92.4%
COc1ccc(-c2nc(S(=O)(=O)c3ccc(C)cc3)c(S(=O)(=O)CC(=O)N(C)Cc3ccccc3)o2)cc1,35.5%,16.7%,2.89% (active),-54.4% (active),64.8%,78.5%,36.8%,67.9%,35.7%
Cc1cc(C)nc(SCC(=O)Nc2ccc(S(N)(=O)=O)cc2)n1,114%,99.1%,103%,96%,125%,99.8%,94.8%,107%,114%
O=C(CS(=O)(=O)c1oc(-c2ccc(Cl)cc2)nc1S(=O)(=O)c1ccc(Cl)cc1)N1CCOCC1,32.3%,-71.3% (active),-1.43% (active),-76.1% (active),84.6%,85%,21.5%,73.9%,24.4%
NC(=Nc1ccc(OCCCCCCCCn2ccnn2)cc1)c1ccccc1,26.7%,45.1%,13.8%,,72.4%,10.1%,,50.8%,18.4%
O=C(Nc1ccc(OCC(=O)c2ccccc2)cc1)Nc1ccc(Cl)c(C(F)(F)F)c1,49.2%,10.4%,16.8%,-36.7% (active),18.9%,13.2%,12.1%,7.84% (active),17.5%
CC(=O)Nc1nc(-c2ccc(N3CCN(C)CC3)c(NS(=O)(=O)c3cccc4c(N(C)C)cccc34)c2)cs1,76.2%,-35.6% (active),65%,19.6%,78.5%,-58.7% (active),16%,-6.28% (active),-57.5% (active)
